# PubChem BioAssay
# Several values for one entry are separate records, joined by “and”; a condition that tells them apart may be missing. Equal values may be shown once. Records with an inconclusive call do not appear. For part of these data: Results with a measured potency or affinity are listed apart. Activity calls are given as the source filed them.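 How the source made its calls, unless noted: active means normalized viability below 100% at a tested concentration; inactive means the rest.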
# How the values were obtained:
# [1] = sensitizers of A549 cells to miR-34 induction, primary screen, imaging, A549 dox-inducible miR-34, nuclei and caspase counts (AID 1347080;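 active means compounds whose cell count with miR-34 switched on is under 0.7 times the count with it off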); conditions: A549 miR-34 inducible, Hoechst nuclei count, 48 h
# [2] = survival rescue of mitochondrial mutant cells in low glucose, primary screen, MELAS cybrids, Rieske KO mouse fibroblasts, CellTiter-Glo (AID 1508586;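 active means mean z-score across replicates of 1.96 or higher in either the MELAS or the Rieske mutant cell line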;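 further: z relative to plate mean and SD of compound and empty wells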)
# [3] = ovarian cancer cell viability with rucaparib, profiling panel, oncology-focused library, rucaparib conditional (AID 1508598); conditions: patient-derived ovarian cancer cells, CellTiter-Glo viability, 144 h, stronger effect = lower value
# [4] = biological target: ATP-dependent translocase ABCB1 (Homo sapiens) (UniProt P08183); assay: MDR1 (ABCB1) efflux transporter inhibition, cell-based (AID 377; in the data active means fluorescence slope change above about 50%); conditions: MDR1-expressing cells, fluorescent substrate accumulation slope; stronger effect = higher value; concentration not given here
# Sequence of ATP-dependent translocase ABCB1 (Homo sapiens) (P08183 whole entry, looked up): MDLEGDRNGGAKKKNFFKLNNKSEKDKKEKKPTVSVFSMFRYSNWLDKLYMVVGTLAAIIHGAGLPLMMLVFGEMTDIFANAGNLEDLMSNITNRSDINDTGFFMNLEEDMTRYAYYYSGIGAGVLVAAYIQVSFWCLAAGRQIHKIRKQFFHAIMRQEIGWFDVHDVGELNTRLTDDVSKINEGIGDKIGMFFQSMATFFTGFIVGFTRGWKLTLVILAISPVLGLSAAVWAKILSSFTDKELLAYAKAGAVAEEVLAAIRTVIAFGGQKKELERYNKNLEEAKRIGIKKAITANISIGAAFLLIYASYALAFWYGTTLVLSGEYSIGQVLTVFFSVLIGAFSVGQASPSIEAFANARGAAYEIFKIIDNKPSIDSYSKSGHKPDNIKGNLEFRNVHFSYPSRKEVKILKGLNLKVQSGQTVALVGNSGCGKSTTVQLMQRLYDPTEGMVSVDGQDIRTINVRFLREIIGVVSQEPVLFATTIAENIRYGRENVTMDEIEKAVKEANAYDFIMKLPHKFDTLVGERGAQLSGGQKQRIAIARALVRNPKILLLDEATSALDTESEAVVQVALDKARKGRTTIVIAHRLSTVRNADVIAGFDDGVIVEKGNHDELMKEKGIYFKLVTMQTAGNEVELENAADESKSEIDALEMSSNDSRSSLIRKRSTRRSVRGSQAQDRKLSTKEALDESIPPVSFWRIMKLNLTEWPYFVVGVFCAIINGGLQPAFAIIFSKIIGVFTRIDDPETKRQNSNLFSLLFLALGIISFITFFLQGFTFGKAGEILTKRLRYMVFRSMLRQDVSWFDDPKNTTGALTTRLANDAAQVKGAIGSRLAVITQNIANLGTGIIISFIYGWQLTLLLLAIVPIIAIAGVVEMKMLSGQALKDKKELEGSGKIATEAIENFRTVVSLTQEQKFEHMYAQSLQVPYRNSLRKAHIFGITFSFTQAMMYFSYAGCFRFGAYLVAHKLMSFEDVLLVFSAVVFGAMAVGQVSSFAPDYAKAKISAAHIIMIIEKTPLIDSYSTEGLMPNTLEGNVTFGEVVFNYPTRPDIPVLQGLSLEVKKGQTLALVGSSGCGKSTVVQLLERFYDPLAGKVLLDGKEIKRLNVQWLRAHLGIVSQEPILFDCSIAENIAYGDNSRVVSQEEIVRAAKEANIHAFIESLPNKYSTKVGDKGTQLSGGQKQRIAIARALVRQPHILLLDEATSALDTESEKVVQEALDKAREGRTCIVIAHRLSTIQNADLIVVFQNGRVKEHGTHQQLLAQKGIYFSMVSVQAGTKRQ
# [5] = polyglutamine-triggered caspase-3 activation inhibitors, cell-based (AID 1583); conditions: polyglutamine-induced caspase-3 activation, cell assay; stronger effect = higher value;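 tested at 10 µM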
# [6] = suppressors of polyQ aggregation in yeast, 75Q-TubU reporter (AID 1593); conditions: Yeast 75Q polyglutamine aggregation reporter
# [7] = rescue of polyQ-huntingtin neuronal dysfunction in worms, whole organism, C. elegans mechanosensory neurons, N-terminal huntingtin (AID 1599); conditions: touch response, stronger effect = higher value
# [8] = inhibitors of mitochondrial cytochrome c release, biochemical, purified mitochondria (AID 1603); conditions: stronger effect = lower value;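 further: mouse liver mitochondria challenged with calcium chloride; signal normalized to the plate average as 100%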
# [9] = inhibitors of polyQ protein aggregation (AID 1604); conditions: polyglutamine-induced protein aggregation inhibition assay; stronger effect = higher value; tested at 2.5 µM
# [10] = enhancers of glutamate uptake in motor neurons, MN-1 cell line (AID 1612); conditions: MN-1 motor neuron cells, stronger effect = higher value;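 further: tested at 1 µM final; 0% = mean of DMSO vehicle wells on each plate; positive means more glutamate uptake than control and negative means less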
# [11] = reducers of polyQ inclusions in PC12 cells, cell-based, NGF-treated PC12, GFPQ80 (AID 1614); conditions: PC12 NGF-treated GFP-polyQ80 inclusion reduction;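 further: lower means fewer inclusions and 0 means no inclusions at all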
# [12] = suppressors of polyglutamine aggregation in yeast, 75Q-TubH (AID 1616); conditions: S. cerevisiae 75Q-TubH polyglutamine aggregation suppression; stronger effect = higher value
# [13] = kinase inhibitors against Plasmodium liver-stage infection, cell-based, known kinase inhibitor set, luminescence, hepatoma host viability (AID 624392; call rule not given here;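 further: infected cells incubated roughly two days before readout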); conditions: Plasmodium liver stage in hepatoma cells, luciferase luminescence, concentration not given here; liver cell % of control: measured here: host liver cell viability; parasite % of control: stronger effect = lower value
# [14] = Cy5 fluorescence interference with SSB-bound oligo, artefact control for HCV NS3 helicase inhibitor project, biochemical, NIH Clinical Collection, E. coli SSB (AID 743268; call rule not given here)
# [15] = tested on: Hepatitis C virus NS3 helicase; assay: HCV NS3 helicase inhibitors, primary screen, biochemical, fluorescence polarization, NIH Clinical Collection (AID 743270; call rule not given here); conditions: NS3 helicase binding to Cy5-dT15 DNA, stronger effect = higher value, concentration not given here
# [16] = biological target: Single-stranded DNA-binding protein (Escherichia coli (strain K12)) (UniProt P0AGE0); assay: E. coli SSB displacement from DNA, counter-screen for HCV NS3 helicase inhibitor project, biochemical, fluorescence polarization, NIH Clinical Collection (AID 743271; in the data active means inhibition above about 28%); conditions: stronger effect = higher value, concentration not given here
# [17] = fluorescence interference in NS3h assay format, artefact control for HCV NS3 helicase inhibitor project, biochemical, NIH Clinical Collection (AID 743272; call rule not given here;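 further: HCV NS3 helicase with a Cy5 labelled single stranded DNA probe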); conditions: fluorescence interference counterscreen, stronger effect = lower value
# [18] = viability rescue of complex I mutant cybrids, primary screen, cell-based, galactose medium, ATP luminescence (AID 1645843;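 active means z-score of at least 1.8 in each of two replicates, scored against plate mean and spread of sample wells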;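 further: positive z means more ATP and so rescue of galactose-driven cybrid death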); conditions: complex I mutant cybrid cells, 72 h, stronger effect = higher value
# [19] = stronger effect = lower value, cell number ratio, induced over uninduced
# [20] = measured here: relative caspase fold change +Dox/-Dox
# [21] = measured here: total cells with miR-34 induction, stronger effect = lower value
# [22] = measured here: total cells without miR-34 induction
# [23] = MELAS cybrid survival, CellTiter-Glo 48 h, stronger effect = higher value
# [24] = Rieske KO mouse fibroblast survival, CellTiter-Glo 72 h
smiles,measurement,setting,value
COc1ccccc1-c1cc(Nc2cccc(CS(N)(=O)=O)c2)ncn1,fold change,[1]; [19],0.955 (inactive)
same,fold change,[1]; [20],0.462
same,cell count,[1]; [21],3900
same,cell count,[1]; [22],4080
same,z-score,[2]; [23],-0.3 (inactive)
same,z-score,[2]; [24],-1.46
same,viability,"[3]; at 0.000305 µM, OCI-C5x cells, with rucaparib 10 µM, 100% = cells with rucaparib alone",125% (inactive)
same,viability,"[3]; at 0.000305 µM, OCI-C5x cells, without rucaparib",105% (inactive)
same,viability,"[3]; at 0.000305 µM, OCI-P5x cells, with rucaparib 20 µM, 100% = cells with rucaparib alone",92.8% (active)
same,viability,"[3]; at 0.000305 µM, OCI-P5x cells, without rucaparib",91.1% (active)
same,viability,"[3]; at 0.00122 µM, OCI-C5x cells, with rucaparib 10 µM, 100% = cells with rucaparib alone",122% (inactive)
same,viability,"[3]; at 0.00122 µM, OCI-C5x cells, without rucaparib",98.9% (active)
same,viability,"[3]; at 0.00122 µM, OCI-P5x cells, with rucaparib 20 µM, 100% = cells with rucaparib alone",96.8% (active)
same,viability,"[3]; at 0.00122 µM, OCI-P5x cells, without rucaparib",90.1% (active)
same,viability,"[3]; at 0.00488 µM, OCI-C5x cells, with rucaparib 10 µM, 100% = cells with rucaparib alone",127% (inactive)
same,viability,"[3]; at 0.00488 µM, OCI-C5x cells, without rucaparib",107% (inactive)
same,viability,"[3]; at 0.00488 µM, OCI-P5x cells, with rucaparib 20 µM, 100% = cells with rucaparib alone",103% (inactive)
same,viability,"[3]; at 0.00488 µM, OCI-P5x cells, without rucaparib",95.2% (active)
same,viability,"[3]; at 0.0195 µM, OCI-C5x cells, with rucaparib 10 µM, 100% = cells with rucaparib alone",126% (inactive)
same,viability,"[3]; at 0.0195 µM, OCI-C5x cells, without rucaparib",117% (inactive)
same,viability,"[3]; at 0.0195 µM, OCI-P5x cells, with rucaparib 20 µM, 100% = cells with rucaparib alone",103% (inactive)
same,viability,"[3]; at 0.0195 µM, OCI-P5x cells, without rucaparib",97.6% (active)
same,viability,"[3]; at 0.0781 µM, OCI-C5x cells, with rucaparib 10 µM, 100% = cells with rucaparib alone",126% (inactive)
same,viability,"[3]; at 0.0781 µM, OCI-C5x cells, without rucaparib",115% (inactive)
same,viability,"[3]; at 0.0781 µM, OCI-P5x cells, with rucaparib 20 µM, 100% = cells with rucaparib alone",100% (inactive)
same,viability,"[3]; at 0.0781 µM, OCI-P5x cells, without rucaparib",102% (inactive)
same,viability,"[3]; at 0.313 µM, OCI-C5x cells, with rucaparib 10 µM, 100% = cells with rucaparib alone",111% (inactive)
same,viability,"[3]; at 0.313 µM, OCI-C5x cells, without rucaparib",102% (inactive)
same,viability,"[3]; at 0.313 µM, OCI-P5x cells, with rucaparib 20 µM, 100% = cells with rucaparib alone",93.6% (active)
same,viability,"[3]; at 0.313 µM, OCI-P5x cells, without rucaparib",99.6% (active)
same,viability,"[3]; at 1.25 µM, OCI-C5x cells, with rucaparib 10 µM, 100% = cells with rucaparib alone",125% (inactive)
same,viability,"[3]; at 1.25 µM, OCI-C5x cells, without rucaparib",110% (inactive)
same,viability,"[3]; at 1.25 µM, OCI-P5x cells, with rucaparib 20 µM, 100% = cells with rucaparib alone",91.1% (active)
same,viability,"[3]; at 1.25 µM, OCI-P5x cells, without rucaparib",94.8% (active)
same,viability,"[3]; at 5 µM, OCI-C5x cells, with rucaparib 10 µM, 100% = cells with rucaparib alone",105% (inactive)
same,viability,"[3]; at 5 µM, OCI-C5x cells, without rucaparib",99.7% (active)
same,viability,"[3]; at 5 µM, OCI-P5x cells, with rucaparib 20 µM, 100% = cells with rucaparib alone",64.2% (active)
same,viability,"[3]; at 5 µM, OCI-P5x cells, without rucaparib",74.8% (active)
CC(=O)OCC(=O)[C@]12N=C(C)O[C@@H]1C[C@H]1[C@@H]3CCC4=CC(=O)C=C[C@]4(C)[C@@H]3C(O)C[C@@]12C (some centres not stated),fold change,[1]; [19],0.954 (inactive)
same,fold change,[1]; [20],1.27
same,cell count,[1]; [21],5010
same,cell count,[1]; [22],5250
same,z-score,[2]; [23],-0.0832 (inactive)
same,z-score,[2]; [24],-0.272
NC1CCCN(c2c(C=C3SC(=O)NC3=O)cccc2-c2ccccc2)C1 (configuration not stated),fold change,[1]; [19],0.91 (inactive)
same,fold change,[1]; [20],0.316
same,cell count,[1]; [21],8290
same,cell count,[1]; [22],9110
same,z-score,[2]; [23],-0.282 (inactive)
same,z-score,[2]; [24],0.224
CC(C)[N+]1(C)[C@@H]2CC[C@H]1CC(OC(=O)C(CO)c1ccccc1)C2 (some centres not stated),fluorescence slope change,[4],52.9% (active)
C[C@@H]1CCC[C@H](C)N1NC(=O)c1ccc(Cl)c(S(N)(=O)=O)c1,fluorescence slope change,[4],11.3% (inactive)
NC[C@H]1O[C@H](O[C@H]2[C@H](O)[C@@H](O[C@H]3O[C@H](CO)[C@@H](O)[C@H](N)[C@H]3O)[C@H](N)C[C@@H]2N)[C@H](O)[C@@H](O)[C@@H]1O,inhibition,[5],5.91%
same,score,[6],1.82
same,rescue above control,[7],-8.71
same,cytochrome c release ratio,[8],1
same,inhibition of aggregation,[9],28.5%
same,glutamate uptake change,[10],2.43%
same,inclusion score,[11],2
same,aggregation suppression score,[12],1.68
Cc1ccc(NC(=O)c2ccc(CN3CCN(C)CC3)cc2)cc1Nc1nc(-c2cccnc2)cs1,liver cell % of control,[13],46.6% and 78.6% and 98.8%
same,parasite % of control,[13],29.5% (inactive) and 24.2% (inactive) and 36% (inactive)
C[C@]12CC[C@@H]3c4ccc(OS(=O)(=O)O)cc4CC[C@H]3[C@@H]1CCC2=O,fluorescence ratio,[14],1.03 (inactive)
same,inhibition,[15],-1.09% (inactive)
same,inhibition,[16],-2.76% (inactive)
same,fluorescence ratio,[17],1.01 (inactive)
CCn1cnc(NC(=O)N(C)CC2Cc3ccccc3O2)n1 (configuration not stated),fold change,[1]; [19],0.971 (inactive)
same,fold change,[1]; [20],1.16
same,cell count,[1]; [21],9520
same,cell count,[1]; [22],9810
same,z-score,[2]; [23],-0.133 (inactive)
same,z-score,[2]; [24],-0.0873
same,z-score,[18],-0.62 (inactive)
NCc1ccc(-c2cccs2)cc1,fold change,[1]; [19],0.89 (inactive)
same,fold change,[1]; [20],0.746
same,cell count,[1]; [21],8580
same,cell count,[1]; [22],9650
same,z-score,[2]; [23],-0.349 (inactive)
same,z-score,[2]; [24],-0.59
same,z-score,[18],0.51 (inactive)
Cc1ccc2nc(C3CCCN3c3ncc(C)c(-c4cnn(C)c4)n3)[nH]c2c1 (configuration not stated),fold change,[1]; [19],0.91 (inactive)
same,fold change,[1]; [20],1.37
same,cell count,[1]; [21],7980
same,cell count,[1]; [22],8770
same,z-score,[2]; [23],-0.0346 (inactive)
same,z-score,[2]; [24],0.328
same,z-score,[18],-0.325 (inactive)
